# Test results from PubChem BioAssay (NCATS).
# Records with an inconclusive call do not appear. Activity calls are given as the source filed them. Unless noted, the call rests on the fitted dose curve; in most records, active means well fitted curve in the direction sought with a large enough effect; inconclusive means small, poorly fitted or top-dose-only effect, or another doubt; inactive means no such curve, though single readings can be large; an effect the other way counts as inactive or inconclusive.
# Assays:
# [1] = biological target: Lysosomal acid glucosylceramidase (Homo sapiens) (UniProt P04062); assay: Glucocerebrosidase-p2 (AID 348; in the data active means potency below about 10 µM; further: potency means the concentration at half of the fitted maximal effect); settings: purified GBA, blue fluorogenic substrate, 40 min
# Sequence of Lysosomal acid glucosylceramidase (Homo sapiens) (P04062 whole entry, looked up): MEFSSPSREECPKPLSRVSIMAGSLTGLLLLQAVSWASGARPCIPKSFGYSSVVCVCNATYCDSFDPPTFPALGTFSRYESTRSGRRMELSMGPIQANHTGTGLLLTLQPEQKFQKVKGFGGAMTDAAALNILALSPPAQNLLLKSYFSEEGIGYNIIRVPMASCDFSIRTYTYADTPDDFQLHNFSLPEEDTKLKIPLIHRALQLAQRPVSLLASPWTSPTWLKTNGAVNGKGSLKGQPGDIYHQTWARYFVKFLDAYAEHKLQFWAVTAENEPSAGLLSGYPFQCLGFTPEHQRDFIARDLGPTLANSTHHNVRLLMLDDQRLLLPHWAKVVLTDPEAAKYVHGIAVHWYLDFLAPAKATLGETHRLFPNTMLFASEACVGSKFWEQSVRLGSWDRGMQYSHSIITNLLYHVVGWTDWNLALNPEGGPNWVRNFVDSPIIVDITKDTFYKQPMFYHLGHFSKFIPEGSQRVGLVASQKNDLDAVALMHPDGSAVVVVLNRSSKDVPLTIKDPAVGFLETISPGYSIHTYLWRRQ
# Outline: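 Compounds titrated from 0.6 nM upwards against 0.2 nM enzyme in pH 5.9 citric acid/KH2PO4, taurocholate, tween-20; blue fluorogenic substrate 80 uM, 40 min room temperature, stopped and read Ex 365/Em 440 for AC50.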
# [2] = AP1 Signaling Pathway (AID 357; active means well fitted curve in either direction with a large enough effect, not every such curve was filed as active;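 further: ME-180 reporter cells stimulated with EGF at its EC50 level; on the % scale 0 is the no-effect control and ±100 the full control effect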); settings: ME-180 AP-1-bla reporter, EGF-induced, beta-lactamase ratio, 5 h; at 7.69 µM (top of the series) unless noted
# Outline: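 AP-1-bla ME-180 cells, Opti-MEM + 0.5% dialyzed FBS, plated overnight 37 °C. Cpd titration + EC50 EGF, 5 h 37 °C. CCF4 2.5 h RT; ex 405, em 460/530 ratio → %activity, AC50.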
# [3] = biological target: Cytochrome P450 1A2 (Homo sapiens) (UniProt P05177); assay: p450-cyp1a2 (AID 410; calls by dose curve; further: potency means the concentration at half of the fitted maximal effect;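 on activity change, negative = inhibition: -100% = full effect of reference inhibitor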)
# Sequence of Cytochrome P450 1A2 (Homo sapiens) (P05177 whole entry, looked up): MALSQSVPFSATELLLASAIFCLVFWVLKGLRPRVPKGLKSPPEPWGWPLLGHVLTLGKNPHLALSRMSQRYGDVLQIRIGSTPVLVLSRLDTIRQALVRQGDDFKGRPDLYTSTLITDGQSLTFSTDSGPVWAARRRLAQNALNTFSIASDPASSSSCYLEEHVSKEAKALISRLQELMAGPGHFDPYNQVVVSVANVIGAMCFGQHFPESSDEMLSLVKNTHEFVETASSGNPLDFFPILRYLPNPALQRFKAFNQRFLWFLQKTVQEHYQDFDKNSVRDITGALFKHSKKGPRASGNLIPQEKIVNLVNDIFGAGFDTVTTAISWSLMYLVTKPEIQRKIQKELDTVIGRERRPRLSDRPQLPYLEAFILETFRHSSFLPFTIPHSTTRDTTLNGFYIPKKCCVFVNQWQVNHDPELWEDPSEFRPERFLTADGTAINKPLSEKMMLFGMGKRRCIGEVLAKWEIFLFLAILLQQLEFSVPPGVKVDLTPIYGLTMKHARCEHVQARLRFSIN
# Outline: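 Inhibition was calculated relative to 57 uM furafylline (full inhibition). The reaction used human CYP1A2 at 20nM with Luciferin-ME at its Km, 100uM, driven by an NADPH-regenerating system for 60 min at room temperature.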
# [4] = Stat Signaling Pathway (AID 446; active means well fitted curve in either direction with a large enough effect, not every such curve was filed as active;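 further: ME-180 cervical cancer cells given 40 pM IL-6 alongside compound; SIE-controlled beta-lactamase reporter measured as 460/530 nm FRET emission ratio; on the % scale 0 is the no-effect control and ±100 the full control effect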); settings: ME-180 SIE beta-lactamase reporter, IL-6 stimulated, 5 h; at 7.69 µM (top of the series) unless noted
# Outline: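 ME-180 cells carrying a SIE-driven beta-lactamase reporter are stimulated with 40 pM IL-6 for 5 h at 37C in the presence of compound. The 460/530 nm FRET substrate ratio is read after 2.5 h at RT. Data are normalised to 300 pM IL-6 and to 125 nM JAK inhibitor controls.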
# [5] = biological target: Glucocorticoid receptor (Homo sapiens) (UniProt P04150); assay: GR-EFC Redistribution (AID 451; calls by dose curve; further: potency means the concentration at half of the fitted maximal effect); settings: CHO-K1 GR-EFC translocation, beta-gal luminescence, 2 h
# Sequence of Glucocorticoid receptor (Homo sapiens) (P04150 whole entry, looked up, the tested form may be a part): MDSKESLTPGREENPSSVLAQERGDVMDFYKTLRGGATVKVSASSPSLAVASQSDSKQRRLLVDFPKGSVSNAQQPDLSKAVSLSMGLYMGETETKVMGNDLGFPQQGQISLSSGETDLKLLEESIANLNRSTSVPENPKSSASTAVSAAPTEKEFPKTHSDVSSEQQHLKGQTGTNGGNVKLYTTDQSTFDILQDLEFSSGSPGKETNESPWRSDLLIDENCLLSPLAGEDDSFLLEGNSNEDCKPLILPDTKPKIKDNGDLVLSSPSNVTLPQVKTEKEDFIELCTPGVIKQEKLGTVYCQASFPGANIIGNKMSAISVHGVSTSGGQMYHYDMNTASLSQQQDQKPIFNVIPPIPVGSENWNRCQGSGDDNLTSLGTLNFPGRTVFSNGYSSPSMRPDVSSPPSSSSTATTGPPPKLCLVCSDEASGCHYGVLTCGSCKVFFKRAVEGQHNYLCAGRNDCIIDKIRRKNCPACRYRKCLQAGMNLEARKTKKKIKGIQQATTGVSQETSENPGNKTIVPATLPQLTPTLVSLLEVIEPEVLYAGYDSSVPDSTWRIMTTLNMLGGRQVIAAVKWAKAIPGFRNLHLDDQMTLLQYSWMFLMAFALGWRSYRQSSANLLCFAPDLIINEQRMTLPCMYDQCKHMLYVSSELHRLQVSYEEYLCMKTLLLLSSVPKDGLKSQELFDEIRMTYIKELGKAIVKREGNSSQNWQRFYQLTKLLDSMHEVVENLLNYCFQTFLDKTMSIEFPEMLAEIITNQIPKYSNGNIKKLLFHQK
# Outline: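 CHO-K1 cells expressing nuclear EA and GR-ED fragments of b-gal; compounds titrated up to 46 uM final, 2 h at 37 C. GR nuclear translocation read as complemented b-gal luminescence after 1 h RT detection.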
# [6] = biological target: 3',5'-cyclic-AMP phosphodiesterase 4B (Homo sapiens) (UniProt Q07343); assay: qHTS Assay for Inhibitors of PDE-IV (AID 607; active means well fitted activation curve with a large enough effect in the main read-out, with a control signal flat, not every such curve was filed as active; further: % of control where 0% means no effect)
# Outline: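 HEK293 ACTOne cells with CNG channel (1000/well), endogenous PDE4; membrane potential dye, compounds up to 22.9 uM final. Fluorescence Ex 535/Em 590; RO 20-1724 (100 uM final) as reference.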
# [7] = biological target: Cytochrome P450 3A4 (Homo sapiens) (UniProt P08684); assay: qHTS Assay for Inhibitors and Substrates of Cytochrome P450 3A4 (AID 884); further: nearly all actives have a fitted effect of over 50% in size; further: potency means the concentration at half of the fitted maximal effect
# Sequence of Cytochrome P450 3A4 (Homo sapiens) (P08684 whole entry, looked up): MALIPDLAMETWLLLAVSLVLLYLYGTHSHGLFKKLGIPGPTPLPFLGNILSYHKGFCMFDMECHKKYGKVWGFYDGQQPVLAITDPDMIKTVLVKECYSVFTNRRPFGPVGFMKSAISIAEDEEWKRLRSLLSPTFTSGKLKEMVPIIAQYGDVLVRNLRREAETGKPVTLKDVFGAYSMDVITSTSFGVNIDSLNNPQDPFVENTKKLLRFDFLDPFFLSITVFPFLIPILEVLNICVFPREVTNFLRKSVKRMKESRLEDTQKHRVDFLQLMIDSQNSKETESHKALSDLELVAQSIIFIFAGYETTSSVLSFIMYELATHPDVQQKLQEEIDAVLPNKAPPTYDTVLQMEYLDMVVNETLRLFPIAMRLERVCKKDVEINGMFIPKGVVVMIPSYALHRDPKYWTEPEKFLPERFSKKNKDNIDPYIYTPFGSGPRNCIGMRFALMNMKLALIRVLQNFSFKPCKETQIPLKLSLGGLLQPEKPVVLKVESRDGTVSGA
# Outline: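 20 nM human CYP3A4 with 25 uM Luciferin-PPXE (at KM) in 200 mM KPO4, preincubated 10 min with compound; NADPH regeneration started a 60 min RT reaction. Luciferin detected by luminescence, normalized to 57 uM ketoconazole as full inhibition.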
# [8] = biological target: Cytochrome P450 3A4 (Homo sapiens) (UniProt P08684); assay: qHTS Assay for Activators of Cytochrome P450 3A4 (AID 885); further: nearly all actives have a fitted effect of over 65% in size; further: potency means the concentration at half of the fitted maximal effect
# Outline: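 Human CYP3A4 (20 nM) with Luciferin-PPXE at 25 uM (its KM) in 200 mM KPO4; 10 min compound preincubation, then NADPH regeneration and 60 min reaction at RT. Luciferin read by luminescence; normalized to 57 uM ketoconazole full inhibition.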
# [9] = qHTS Assay for Lipid Storage Modulators (AID 1519; calls by dose curve); settings: Drosophila S3 cells, BODIPY lipid droplet/cell ratio, laser cytometry, cells loaded with oleic acid; for activity change, negative = inhibition: at 57.5 µM (top of the series)
# Outline: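 Cells seeded at 5,000 per well were treated with compounds over a concentration series and loaded with oleic acid (400 uM, as added). Lipid droplet fluorescence (488 nm excitation, 500-530 nm channel) was read by laser-scanning cytometry and normalized to 20 uM Triacsin C.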
# [10] = Primary qHTS for small molecule stabilizers of the endoplasmic reticulum resident proteome: Secreted ER Calcium Modulated Protein (SERCaMP) assay (AID 1508630); further: on the % scale 0 is the no-effect control and ±100 the full control effect
# Outline: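 GLuc-SERCaMP-expressing SH-SY5Y cells, pretreated 16 h with compound, are challenged with thapsigargin to empty ER calcium stores; after 4 h, coelenterazine is added directly to the medium and luminescence is imaged.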
# [11] = biological target: Rap guanine nucleotide exchange factor 3 (Homo sapiens) (UniProt O95398); assay: Confirmatory qHTS for antagonist of cAMP-regulated guanine nucleotide exchange factor 3 (EPAC1) (AID 1645880);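 further: plate controls were DMSO only for no effect and full effect of the ATA control for full effect; nearly all actives have a fitted effect of over 55% in size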
# Sequence of Rap guanine nucleotide exchange factor 3 (Homo sapiens) (O95398 whole entry, looked up): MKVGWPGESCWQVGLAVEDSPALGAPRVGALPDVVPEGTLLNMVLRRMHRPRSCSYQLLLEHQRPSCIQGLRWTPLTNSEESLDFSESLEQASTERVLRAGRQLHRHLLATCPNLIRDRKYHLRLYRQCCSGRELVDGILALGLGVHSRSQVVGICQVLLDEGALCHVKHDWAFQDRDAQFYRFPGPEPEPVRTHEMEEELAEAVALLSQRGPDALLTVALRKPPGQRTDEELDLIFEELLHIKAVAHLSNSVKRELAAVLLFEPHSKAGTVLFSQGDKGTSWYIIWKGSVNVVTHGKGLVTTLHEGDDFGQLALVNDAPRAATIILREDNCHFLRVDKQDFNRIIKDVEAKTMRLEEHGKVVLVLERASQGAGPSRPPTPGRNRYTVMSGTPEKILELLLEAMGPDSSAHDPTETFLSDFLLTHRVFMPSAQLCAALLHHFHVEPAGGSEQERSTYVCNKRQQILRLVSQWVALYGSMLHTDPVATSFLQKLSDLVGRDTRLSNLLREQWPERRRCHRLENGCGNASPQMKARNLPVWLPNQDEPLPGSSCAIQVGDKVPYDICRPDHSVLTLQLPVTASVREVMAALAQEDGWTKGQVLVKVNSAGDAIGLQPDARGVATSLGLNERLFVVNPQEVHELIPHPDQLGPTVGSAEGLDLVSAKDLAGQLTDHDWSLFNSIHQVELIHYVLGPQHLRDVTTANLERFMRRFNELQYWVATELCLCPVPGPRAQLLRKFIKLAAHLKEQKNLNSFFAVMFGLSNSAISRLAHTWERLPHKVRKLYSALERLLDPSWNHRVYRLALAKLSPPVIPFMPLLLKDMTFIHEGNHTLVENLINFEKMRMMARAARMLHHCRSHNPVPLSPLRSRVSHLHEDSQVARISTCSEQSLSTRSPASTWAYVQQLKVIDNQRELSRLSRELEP
# Outline: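 Nucleotide exchange uses 100 nM EPAC1, 250 nM RAP1B-BODIPY-GDP and 50 uM GDP, with compounds in a concentration-titration series. After 5 min at room temperature, fluorescence (480 nm ex/540 nm em) is read every 5 min for 30 min. Data are normalized to control ATA and DMSO.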
# [12] = biological target: Rap guanine nucleotide exchange factor 3 (Homo sapiens) (UniProt O95398); assay: Confirmatory qHTS for agonist of cAMP-regulated guanine nucleotide exchange factor 3 (EPAC1) (AID 1645881);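 further: EPAC1 catalysed release of BODIPY-GDP from Rap1B seen as fluorescence loss; 100% = effect of cAMP agonist control; nearly all actives have a fitted effect of over 75% in size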
# [13] = biological target: Rap guanine nucleotide exchange factor 4 (Homo sapiens) (UniProt Q8WZA2); assay: Confirmatory qHTS for agonist of cAMP-regulated guanine nucleotide exchange factor 4 (EPAC2) (AID 1645884);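 further: nucleotide exchange releases bodipy-GDP from Rap1 and this lowers its fluorescence; on the % scale 0 is the no-effect control and ±100 the full control effect; nearly all actives have a fitted effect of over 65% in size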
# Sequence of Rap guanine nucleotide exchange factor 4 (Homo sapiens) (Q8WZA2 whole entry, looked up): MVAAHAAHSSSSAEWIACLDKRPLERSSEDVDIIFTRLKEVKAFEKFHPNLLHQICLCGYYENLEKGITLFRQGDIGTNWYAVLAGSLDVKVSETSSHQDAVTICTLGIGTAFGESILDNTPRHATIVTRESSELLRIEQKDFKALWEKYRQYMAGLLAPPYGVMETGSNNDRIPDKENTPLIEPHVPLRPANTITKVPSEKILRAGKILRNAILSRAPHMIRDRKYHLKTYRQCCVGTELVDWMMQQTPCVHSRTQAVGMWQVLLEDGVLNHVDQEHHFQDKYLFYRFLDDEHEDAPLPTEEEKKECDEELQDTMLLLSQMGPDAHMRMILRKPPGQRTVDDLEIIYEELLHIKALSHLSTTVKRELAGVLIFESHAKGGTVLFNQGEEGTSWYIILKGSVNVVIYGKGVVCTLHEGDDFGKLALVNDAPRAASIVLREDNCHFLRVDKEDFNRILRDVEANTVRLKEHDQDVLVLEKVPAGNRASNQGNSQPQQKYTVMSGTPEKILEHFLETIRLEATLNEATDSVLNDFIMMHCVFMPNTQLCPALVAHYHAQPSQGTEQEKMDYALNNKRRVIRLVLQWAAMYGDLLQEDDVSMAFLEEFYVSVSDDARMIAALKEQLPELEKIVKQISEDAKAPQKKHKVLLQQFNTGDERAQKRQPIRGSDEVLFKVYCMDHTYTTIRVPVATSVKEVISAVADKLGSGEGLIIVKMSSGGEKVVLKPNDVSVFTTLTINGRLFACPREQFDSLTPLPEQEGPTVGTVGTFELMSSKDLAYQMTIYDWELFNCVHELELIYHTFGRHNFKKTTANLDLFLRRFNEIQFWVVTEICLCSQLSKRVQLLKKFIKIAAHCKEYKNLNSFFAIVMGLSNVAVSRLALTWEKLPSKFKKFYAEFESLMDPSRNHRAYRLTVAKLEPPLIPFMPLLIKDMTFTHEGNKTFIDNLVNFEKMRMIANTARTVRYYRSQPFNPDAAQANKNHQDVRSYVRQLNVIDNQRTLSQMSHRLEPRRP
# [14] = biological target: Rap guanine nucleotide exchange factor 4 (Homo sapiens) (UniProt Q8WZA2); assay: Confirmatory qHTS for antagonist of cAMP-regulated guanine nucleotide exchange factor 4 (EPAC2) (AID 1645885); further: nearly all actives have a fitted effect of over 25% in size; further: potency means the concentration at half of the fitted maximal effect
# [15] = NFAT Signaling Pathway (AID 444; active means well fitted curve in either direction with a large enough effect, not every such curve was filed as active;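 further: carbachol stimulus at about its EC50 of 1 µM final; on the % scale 0 is the no-effect control and ±100 the full control effect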); settings: Jurkat NFAT-bla M1, carbachol, beta-lactamase ratio, 5 h; at 7.69 µM (top of the series) unless noted
# Outline: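 Jurkat cells with NFAT-driven β-lactamase reporter and co-expressed M1 receptor, stimulated with carbachol (final 1 uM, ~EC50), compound titration, 5 h at 37 °C. CCF4 loaded 1 h at RT; 460/530 nm ratio gave %activity and AC50.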
# [16] = biological target: Glucocorticoid receptor (Homo sapiens) (UniProt P04150); assay: GR-GFP Redistribution (AID 450;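 active means compounds whose dose series gives a full or clear partial fitted curve of increased nuclear translocation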; further: potency means the concentration at half of the fitted maximal effect); settings: U2OS GR-GFP nuclear translocation, laser cytometry, 2 h
# [17] = biological target: Mitogen-activated protein kinase 10 (Mus musculus) (UniProt Q61831); assay: JNK3 AlphaScreen Assay (AID 530; active means well fitted curve in either direction with a large enough effect, not every such curve was filed as active)
# Outline: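 qHTS format: compounds tested as titrations against IL-1beta/TNF-alpha-activated HepG2 lysate JNK3 with biotin-GST-cJun substrate and 10 uM ATP at room temperature. Loss of anti-phospho-cJun AlphaScreen signal indicates inhibition.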
# [18] = biological target: Cytochrome P450 2D6 (Homo sapiens) (UniProt P10635); assay: qHTS Assay for Inhibitors and Substrates of Cytochrome P450 2D6 (AID 891); further: potency means the concentration at half of the fitted maximal effect; nearly all actives have a fitted effect of over 60% in size
# Outline: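 Human CYP2D6 (5 nM) with 30 uM Luciferin-ME EGE (at Km) in 100 mM KPO4, compound preincubated 10 min, then NADPH regeneration system for 60 min at room temperature. Luciferin read by luminescence; normalized to 1.43 uM quinidine.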
# [19] = biological target: Cytochrome P450 2C19 (Homo sapiens) (UniProt P33261); assay: qHTS Assay for Inhibitors and Substrates of Cytochrome P450 2C19 (AID 899); further: potency means the concentration at half of the fitted maximal effect; nearly all actives have a fitted effect of over 60% in size
# Outline: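 Signal comes from luciferase acting on luciferin released by CYP2C19-mediated hydroxylation of Luciferin-H EGE, 10uM (KM). Assay mix: 5nM enzyme, 50mM KPO4; 60 min at 37C with NADPH regeneration. Data normalized against 57uM ketoconazole.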
# [20] = Confirmation and Secondary Assay for Modulators of Hemoglobin Beta Chain Splicing at IVS2 654 locus (AID 910);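 further: HeLa cells stably carrying EGFP split by mutant beta-globin IVS2-654 intron; % of control where 0% means no effect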
# Outline: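 HeLa cells stably expressing EGFP interrupted by β-globin IVS2-654 intron, seeded overnight in Opti-MEM/2% FCS, then treated 2 days at 37 °C. Restored splicing read as total peak GFP intensity per well by laser scanning cytometry (488 nm excitation, 500–520 nm emission); 500 nM antisense PNA as control.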
# [21] = Confirmation and Secondary Assay for Modulators of Hemoglobin Beta Chain Splicing at IVS2 705 locus (AID 930);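 further: HeLa cells stably expressing the EGFP-705 splicing reporter; GFP fluorescence per well restored by corrected splicing of the IVS2-705 intron in EGFP; % of control where 0% means no effect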
# Outline: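 HeLa EGFP-705 reporter; 500 cells/well, o/n 37C 5% CO2; cpd 2 d; 488 ex/500-520 em laser scan; total peak GFP intensity/well. Ref: 500 nM […] antisense PNA.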
# [22] = biological target: Dual specificity protein kinase CLK4 (Homo sapiens) (UniProt Q9HAZ1); assay: qHTS Assay for Inhibitors of CDC-like Kinase 4 (ADP-Glo Assay) (AID 1771); further: nearly all actives have a fitted effect of over 70% in size; further: potency means the concentration at half of the fitted maximal effect
# Sequence of Dual specificity protein kinase CLK4 (Homo sapiens) (Q9HAZ1 whole entry, looked up): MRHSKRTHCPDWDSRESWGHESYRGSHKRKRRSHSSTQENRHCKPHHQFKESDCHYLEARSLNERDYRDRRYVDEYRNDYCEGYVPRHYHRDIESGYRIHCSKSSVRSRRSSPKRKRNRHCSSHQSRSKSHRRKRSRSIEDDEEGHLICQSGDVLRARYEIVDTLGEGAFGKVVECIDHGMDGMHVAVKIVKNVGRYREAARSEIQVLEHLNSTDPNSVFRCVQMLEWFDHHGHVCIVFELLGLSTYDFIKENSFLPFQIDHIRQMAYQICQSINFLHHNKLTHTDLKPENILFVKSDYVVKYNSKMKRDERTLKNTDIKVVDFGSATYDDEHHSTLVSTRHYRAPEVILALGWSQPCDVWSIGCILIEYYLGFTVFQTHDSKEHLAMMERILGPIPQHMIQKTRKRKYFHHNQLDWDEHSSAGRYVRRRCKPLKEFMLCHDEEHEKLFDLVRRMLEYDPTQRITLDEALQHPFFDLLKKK
# Outline: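 Kinase reaction: Clk4 at 25 nM, RS repeat peptide substrate at 100 uM, ATP at 1 uM, 1 hr, room temperature. Product ADP detected as luciferase signal via ADP-Glo.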
# [23] = biological target: Dual specificity protein kinase CLK4 (Homo sapiens) (UniProt Q9HAZ1); assay: qHTS Assay for Inhibitors of CDC-like Kinase 4 (Kinase-Glo Assay) (AID 1770); further: on the % scale 0 is the no-effect control and ±100 the full control effect; nearly all actives have a fitted effect of over 65% in size
# Outline: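 25 nM Clk4 with 100 uM RS repeat peptide and 1 uM ATP (final) in Tris pH7.5, 10 mM MgCl2, 4.5 h at room temperature. Remaining ATP measured by Kinase-Glo luciferase luminescence.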
# [24] = biological target: Dual specificity protein kinase CLK4 (Homo sapiens) (UniProt Q9HAZ1); assay: qHTS Assay for Inhibitors of CDC-like Kinase 4 (ADP-FP Assay) (AID 1795);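 further: recombinant human CLK4 phosphorylating RS repeat peptide at 1 µM ATP; on the % scale 0 is the no-effect control and ±100 the full control effect; nearly all actives have a fitted effect of over 60% in size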
# Outline: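 Recombinant Clk4 (6.25 nM) phosphorylated 100 uM RS repeat peptide with 1 uM ATP in 25 mM Tris pH 7.5, 10 mM MgCl2, 0.5 mM EGTA, 2.5 mM DTT, 0.01% Triton X-100 for 1 h. ADP was detected by Transcreener ADP2 competitive fluorescence polarization after 30 min at room temperature.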
# [25] = biological target: Ubiquitin carboxyl-terminal hydrolase 1 (Homo sapiens) (UniProt O94782); assay: Inhibitors of USP1/UAF1: Pilot qHTS (AID 504865);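 further: rhodamine fluorescence freed from ubiquitin-rhodamine substrate followed over time; top concentration of the series differs between compounds; on the % scale 0 is the no-effect control and ±100 the full control effect; nearly all actives have a fitted effect of over 35% in size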
# Outline: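 USP1/UAF1 complex at 1 nM preincubated 15 min at room temperature with compound, then Ub-Rho substrate added at 150 nM final. Fluorescence (480/540 nm) read kinetically in 50 mM HEPES pH 7.8, 0.5 mM EDTA, 1 mM TCEP, 0.1 mg/ml BSA, 0.01% Tween-20.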
# [26] = measured here: cell count channel max response
# [27] = measured here: lipid channel max response
smiles,measurement,setting,value
O=C(c1cccc(F)c1)N1CCC2(CC1)CN(c1cccc(-c3ccccc3)c1)C2,Potency,[1],> 11.4 µM (inactive)
same,"activity change, negative = inhibition",[2],-6.1% (inactive)
same,Potency,[3],12.6 µM (active)
same,"activity, negative = inhibition",[4],-13.4% (inactive)
same,Potency,[5],> 46 µM (inactive)
same,Potency,[6],inactive
same,Potency,[7],inactive
same,Potency,[8],3.16 µM (active)
same,"activity change, negative = inhibition",[9],-19.2% (inactive)
same,max response,[9]; [26],-4.49%
same,max response,[9]; [27],-20.8%
same,Potency,[10],inactive
same,Potency,[11],inactive
same,outcome,[12],inactive
same,outcome,[13],inactive
same,Potency,[14],inactive
COc1cc2c(cc1OC)C(C(=O)c1ccc(OC)c(OC)c1O)=NCC2,Potency,[10],inactive
COc1ccccc1CNc1ccnc(-c2ccc3c(c2)OCO3)n1,"activity change, negative = inhibition",[2],-17.7% (inactive)
same,Potency,[3],0.631 µM (active)
same,"activity change, negative = inhibition",[15],-13.2% (inactive)
same,"activity, negative = inhibition",[4],-21.3% (inactive)
same,Potency,[16],> 46 µM (inactive)
same,Potency,[5],> 46 µM (inactive)
same,outcome,[17],inactive
same,Potency,[8],inactive
same,Potency,[18],0.794 µM (active)
same,Potency,[19],3.16 µM (active)
same,outcome,[20],inactive
same,outcome,[21],inactive
same,"activity change, negative = inhibition",[9],9.28% (inactive)
same,max response,[9]; [26],-12.3%
same,max response,[9]; [27],-4.95%
same,Potency,[10],inactive
same,outcome,[12],inactive
same,outcome,[13],inactive
same,Potency,[14],17.5 µM (active)
COc1ccccc1-c1cc(NCc2cccc(C)c2)ncn1,Potency,[1],> 11.4 µM (inactive)
same,"activity change, negative = inhibition",[2],-9.64% (inactive)
same,Potency,[3],1.58 µM (active)
same,"activity change, negative = inhibition",[15],1.95% (inactive)
same,"activity, negative = inhibition",[4],-2.82% (inactive)
same,Potency,[16],> 46 µM (inactive)
same,Potency,[5],> 46 µM (inactive)
same,outcome,[17],inactive
same,Potency,[7],6.31 µM (active)
same,Potency,[8],inactive
same,"activity change, negative = inhibition",[9],-23.2% (inactive)
same,max response,[9]; [26],4.86%
same,max response,[9]; [27],-16.7%
same,Potency,[22],35.5 µM (active)
same,Potency,[10],inactive
same,Potency,[11],inactive
same,Potency,[14],inactive
O=C(c1cccc(F)c1)N1CCC2(CCN(Cc3cc(C(F)(F)F)cc(C(F)(F)F)c3)CC2)CC1,Potency,[1],> 11.4 µM (inactive)
same,Potency,[3],inactive
same,"activity, negative = inhibition",[4],9.15% (inactive)
same,Potency,[5],> 46 µM (inactive)
same,outcome,[17],inactive
same,Potency,[6],inactive
same,Potency,[7],inactive
same,"activity change, negative = inhibition",[9],1.43% (inactive)
same,max response,[9]; [26],10.5%
same,max response,[9]; [27],12.9%
same,Potency,[10],inactive
same,outcome,[12],inactive
same,outcome,[13],inactive
same,Potency,[14],39.3 µM (active)
N#CCCn1c(=O)c(-c2ccc(Cl)cc2)nc2cnc(Oc3ccccc3)nc21,Potency,[1],> 11.4 µM (inactive)
same,"activity change, negative = inhibition",[2],-26.3% (inactive)
same,Potency,[3],0.501 µM (active)
same,"activity change, negative = inhibition",[15],-9.95% (inactive)
same,"activity, negative = inhibition",[4],-6.74% (inactive)
same,Potency,[16],> 9.22 µM (inactive)
same,Potency,[5],> 46 µM (inactive)
same,outcome,[17],inactive
same,Potency,[6],inactive
same,"activity change, negative = inhibition",[9],4.78% (inactive)
same,max response,[9]; [26],19.6%
same,max response,[9]; [27],24.2%
same,Potency,[23],inactive
same,Potency,[22],inactive
same,Potency,[24],inactive
same,Potency,[25],inactive
same,Potency,[10],inactive
